Results from PubChem BioAssay (NCATS).
Records with an inconclusive call do not appear. The source made the active and inactive calls. Unless noted, calls follow the shape of the dose curve; as a rule, active = well fitted curve in the direction sought with a large enough effect; inconclusive = small, poorly fitted or top-dose-only effect, or another doubt; inactive = no such curve, though single readings can be large; an effect the other way counts as inactive or inconclusive.

What was measured:
[1] = target: Lysosomal acid glucosylceramidase (Homo sapiens) (UniProt P04062); assay: Glucocerebrosidase-p2 (AID 348; in the data active = potency below about 10 µM; also: potency is read from the fitted curve at half-maximal effect); conditions: purified GBA, blue fluorogenic substrate, 40 min
Summary of the method: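 Normal human glucocerebrosidase (0.2 nM) with blue fluorogenic substrate (80 uM final) in citrate/phosphate pH 5.9 with 10mM sodium taurocholate, 0.01% tween-20; 40 min RT, NaOH/glycine stop; fluorescence Ex 365/Em 440; AC50 from a titration from 0.6 nM upwards.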

[2] = AP1 Signaling Pathway (AID 357; active = well fitted curve in either direction with a large enough effect, not every such curve was filed as active;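 also: ME-180 reporter cells stimulated with EGF at its EC50 level; % is scaled to controls: 0 for no effect and ±100 for the full control effect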); conditions: ME-180 AP-1-bla reporter, EGF-induced, beta-lactamase ratio, 5 h; at 7.69 µM (top of the series) unless noted
Summary of the method: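 A ratiometric CCF4 readout (405 nm excitation; 460 and 530 nm emission) quantified AP-1-driven beta-lactamase in ME-180 cells after 5 h with compound and EC50 EGF; AC50 values were derived for activators and inhibitors.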

[3] = Stat Signaling Pathway (AID 446; active = well fitted curve in either direction with a large enough effect, not every such curve was filed as active;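 also: ME-180 cervical cancer cells given 40 pM IL-6 alongside compound; SIE-controlled beta-lactamase reporter measured as 460/530 nm FRET emission ratio; % is scaled to controls: 0 for no effect and ±100 for the full control effect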); conditions: ME-180 SIE beta-lactamase reporter, IL-6 stimulated, 5 h; at 7.69 µM (top of the series) unless noted
Summary of the method: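 Overnight-plated ME-180 cells bearing a STAT Inducible Element beta-lactamase reporter; 5 h co-exposure to compound and 40 pM IL-6; values normalized to 300 pM IL-6 and 125 nM JAK inhibitor controls.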

[4] = target: Glucocorticoid receptor (Homo sapiens) (UniProt P04150); assay: GR-GFP Redistribution (AID 450;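 active = compounds whose dose series gives a full or clear partial fitted curve of increased nuclear translocation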; also: potency is read from the fitted curve at half-maximal effect); conditions: U2OS GR-GFP nuclear translocation, laser cytometry, 2 h
[5] = target: Glucocorticoid receptor (Homo sapiens) (UniProt P04150); assay: GR-EFC Redistribution (AID 451; calls by dose curve; also: potency is read from the fitted curve at half-maximal effect); conditions: CHO-K1 GR-EFC translocation, beta-gal luminescence, 2 h
Summary of the method: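 Translocation of GR-ED fusion to nuclear EA restores b-gal, read by luminescence after 1 h room-temperature detection. Engineered CHO-K1 biosensor cells, 1,000/well, exposed 2 h at 37 C to titrations up to 46 uM final.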

[6] = target: Mitogen-activated protein kinase 10 (Mus musculus) (UniProt Q61831); assay: JNK3 AlphaScreen Assay (AID 530; active = well fitted curve in either direction with a large enough effect, not every such curve was filed as active;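 also: kinase came from lysate of stimulated human HepG2 cells; signal reports phosphorylation of biotinylated GST-cJun 1-79 at Ser73 with 10 µM ATP; % is scaled to controls: 0 for no effect and ±100 for the full control effect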); conditions: JNK3 lysate, c-Jun phosphorylation; series mostly up to 57.1 µM
Summary of the method: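 Kinase buffer: 20 mM Tris-HCl pH 7.6, 10 mM MgCl2, 1 mM DTT, 0.1 mM Na3VO4, 0.01% Tween-20; ATP 10 uM. Substrate biotin-GST-cJun(1-79), enzyme from activated HepG2 lysates. Detection by Ser73 phospho-antibody AlphaScreen.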

[7] = target: 3',5'-cyclic-AMP phosphodiesterase 4B (Homo sapiens) (UniProt Q07343); assay: qHTS Assay for Inhibitors of PDE-IV (AID 607; active = well fitted activation curve with a large enough effect in the main read-out, with a control signal flat, not every such curve was filed as active; also: % of control where 0% means no effect); conditions: HEK293 ACTOne CNG channel cells, membrane potential fluorescence; series mostly up to 22.9 µM
Summary of the method: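 Live HEK293 cells with a modified cyclic nucleotide-gated (CNG) channel report intracellular cAMP via membrane-potential dye fluorescence (ex 535/em 590 nm). Endogenous PDE-IV was targeted. Compounds were tested at up to 22.9 uM final; RO 20-1724 100 uM served as control.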

[8] = qHTS Assay for Lipid Storage Modulators (AID 1519; calls by dose curve); conditions: Drosophila S3 cells, BODIPY lipid droplet/cell ratio, laser cytometry, cells loaded with oleic acid; for activity change, negative = inhibition: at 57.5 µM (top of the series)
Summary of the method: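 Cells seeded at 5,000 per well were treated with compounds over a concentration series and loaded with oleic acid (400 uM, as added). Lipid droplet fluorescence (488 nm excitation, 500-530 nm channel) was read by laser-scanning cytometry and normalized to 20 uM Triacsin C.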

[9] = target: Dual specificity protein kinase CLK4 (Homo sapiens) (UniProt Q9HAZ1); assay: qHTS Assay for Inhibitors of CDC-like Kinase 4 (Kinase-Glo Assay) (AID 1770); conditions: recombinant Clk4, Kinase-Glo ATP depletion luminescence; series mostly up to 66.7 µM; also: nearly all actives have a fitted effect of over 65% in size; also: potency is read from the fitted curve at half-maximal effect
Summary of the method: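 25 nM Clk4 with 100 uM RS repeat peptide and 1 uM ATP (final) in Tris pH7.5, 10 mM MgCl2, 4.5 h at room temperature. Remaining ATP measured by Kinase-Glo luciferase luminescence.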

[10] = target: Dual specificity protein kinase CLK4 (Homo sapiens) (UniProt Q9HAZ1); assay: qHTS Assay for Inhibitors of CDC-like Kinase 4 (ADP-Glo Assay) (AID 1771); conditions: recombinant CLK4, ADP-Glo luminescence; series mostly up to 80 µM; also: nearly all actives have a fitted effect of over 70% in size; also: potency is read from the fitted curve at half-maximal effect
Summary of the method: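 In this ADP-Glo format, 1 uM ATP and 100 uM RS peptide served as substrates for 25 nM Clk4 in Mg2+/EGTA/DTT/Triton buffer; reactions ran 1 hr at room temperature before luminescent ADP quantification.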

[11] = target: Dual specificity protein kinase CLK4 (Homo sapiens) (UniProt Q9HAZ1); assay: qHTS Assay for Inhibitors of CDC-like Kinase 4 (ADP-FP Assay) (AID 1795); conditions: Transcreener ADP fluorescence polarization; series mostly up to 50 µM; also: nearly all actives have a fitted effect of over 60% in size; also: potency is read from the fitted curve at half-maximal effect
Summary of the method: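 Recombinant Clk4 (6.25 nM) phosphorylated 100 uM RS repeat peptide with 1 uM ATP in 25 mM Tris pH 7.5, 10 mM MgCl2, 0.5 mM EGTA, 2.5 mM DTT, 0.01% Triton X-100 for 1 h. ADP was detected by Transcreener ADP2 competitive fluorescence polarization after 30 min at room temperature.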

[12] = Primary qHTS for small molecule stabilizers of the endoplasmic reticulum resident proteome: Secreted ER Calcium Modulated Protein (SERCaMP) assay (AID 1508630); conditions: SH-SY5Y GLuc-SERCaMP (Gaussia luciferase released on ER calcium loss) secretion, thapsigargin, luminescence; series mostly up to 38.4 µM; also: % is scaled to controls: 0 for no effect and ±100 for the full control effect
Summary of the method: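 The SH-SY5Y reporter protocol was run at 3 concentrations up to 38.3 uM (primary) or 11 concentrations (follow-up): 16 h compound, 100 nM thapsigargin for 4 h, then extracellular luciferase luminescence.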

[13] = qHTS Assay for Identification of Small Molecule Agonists for Hypoxia Response Element Signaling Pathway (AID 914; active = well fitted activation curve with a large enough effect in the signal ratio, with a control signal flat, not every such curve was filed as active; the % refers to the signal ratio; also: potency is read from the fitted curve at half-maximal effect; as to activation: % of control where 0% means no effect); conditions: ME-180 (cervical carcinoma) HRE-bla reporter, beta-lactamase ratio, CoCl2, 17 h; activation: stronger effect = higher value
Summary of the method: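 HRE-bla ME-180 cells with beta-lactamase reporter under hypoxia response element, compounds with EC50 CoCl2 for 17 hours at 37 C. CCF4 substrate, 460nm/530nm emission ratio gave %Activity; AC50 from titration series.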

[14] = target: Ubiquitin carboxyl-terminal hydrolase 1 (Homo sapiens) (UniProt O94782); assay: Inhibitors of USP1/UAF1: Pilot qHTS (AID 504865); conditions: purified USP1/UAF1, Ub-rhodamine cleavage fluorescence; series mostly up to 54.9 µM; also: nearly all actives have a fitted effect of over 35% in size; also: potency is read from the fitted curve at half-maximal effect
Summary of the method: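 USP1/UAF1 complex at 1 nM preincubated 15 min at room temperature with compound, then Ub-Rho substrate added at 150 nM final. Fluorescence (480/540 nm) read kinetically in 50 mM HEPES pH 7.8, 0.5 mM EDTA, 1 mM TCEP, 0.1 mg/ml BSA, 0.01% Tween-20.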

[15] = target: Cytochrome P450 1A2 (Homo sapiens) (UniProt P05177); assay: p450-cyp1a2 (AID 410; calls by dose curve; also: potency is read from the fitted curve at half-maximal effect); conditions: recombinant CYP1A2, luciferin-ME demethylation, luminescence; series mostly up to 57 µM
Summary of the method: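 Read-out is luminescence from luciferin produced by CYP1A2 demethylation of Luciferin-ME (100uM, at Km). Detection reagent stopped the 60 min NADPH-dependent reaction; signals were normalized to 57 uM furafylline.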

[16] = NFAT Signaling Pathway (AID 444; active = well fitted curve in either direction with a large enough effect, not every such curve was filed as active); conditions: Jurkat NFAT-bla M1, carbachol, beta-lactamase ratio, 5 h; at 7.69 µM (top of the series) unless noted
Summary of the method: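 Read-out: CCF4 FRET ratio (460 nm/530 nm) after 1 h RT dye loading, used for %activity and AC50 from titration series. Cells: Jurkat NFAT-β-lactamase/M1 line, treated with compound plus 1 uM carbachol for 5 h, 37 °C.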

[17] = target: Cytochrome P450 3A4 (Homo sapiens) (UniProt P08684); assay: qHTS Assay for Inhibitors and Substrates of Cytochrome P450 3A4 (AID 884); conditions: recombinant CYP3A4, Luciferin-PPXE luminescence; series mostly up to 57.1 µM; also: potency is read from the fitted curve at half-maximal effect; nearly all actives have a fitted effect of over 50% in size
Summary of the method: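 Luminescent readout of luciferin produced by CYP3A4 (20 nM) dealkylation of Luciferin-PPXE, 25 uM (its KM). NADPH-driven reaction ran 60 min at RT after 10 min compound preincubation; data scaled to 57 uM ketoconazole as 100% inhibition.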

[18] = target: Cytochrome P450 3A4 (Homo sapiens) (UniProt P08684); assay: qHTS Assay for Activators of Cytochrome P450 3A4 (AID 885); conditions: recombinant CYP3A4, Luciferin-PPXE luminescence, 60 min; series mostly up to 57.1 µM; also: nearly all actives have a fitted effect of over 65% in size
Summary of the method: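 Using 20nM recombinant human CYP3A4 in potassium phosphate (200mM), substrate Luciferin-PPXE at 25uM, luminescent luciferin detection followed a 60-min RT NADPH reaction; data scaled to 57 uM ketoconazole.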

[19] = measured here: cell count channel max response
[20] = measured here: lipid channel max response

Glucocorticoid receptor (Homo sapiens), sequence (P04150 whole entry, looked up, the tested form may be a part): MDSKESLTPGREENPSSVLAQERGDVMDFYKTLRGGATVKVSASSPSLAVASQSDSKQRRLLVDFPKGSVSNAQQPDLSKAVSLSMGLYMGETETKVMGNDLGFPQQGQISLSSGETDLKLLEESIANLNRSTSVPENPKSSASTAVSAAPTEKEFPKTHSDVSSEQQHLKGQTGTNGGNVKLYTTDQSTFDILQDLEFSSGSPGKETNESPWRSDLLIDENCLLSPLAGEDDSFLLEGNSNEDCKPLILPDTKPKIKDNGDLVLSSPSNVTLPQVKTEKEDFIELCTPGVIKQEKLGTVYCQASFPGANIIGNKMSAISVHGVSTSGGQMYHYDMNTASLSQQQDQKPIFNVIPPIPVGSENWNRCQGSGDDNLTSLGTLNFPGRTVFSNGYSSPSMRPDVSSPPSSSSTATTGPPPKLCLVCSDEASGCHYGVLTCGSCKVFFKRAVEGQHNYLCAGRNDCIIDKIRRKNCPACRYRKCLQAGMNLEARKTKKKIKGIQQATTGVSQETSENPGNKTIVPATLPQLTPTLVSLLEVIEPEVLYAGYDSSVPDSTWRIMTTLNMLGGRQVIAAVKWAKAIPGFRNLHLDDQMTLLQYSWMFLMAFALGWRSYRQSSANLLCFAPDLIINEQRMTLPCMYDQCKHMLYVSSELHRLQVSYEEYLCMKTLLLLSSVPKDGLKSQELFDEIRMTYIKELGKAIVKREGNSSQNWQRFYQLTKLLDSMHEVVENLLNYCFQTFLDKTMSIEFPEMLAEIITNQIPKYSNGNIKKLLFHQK
Lysosomal acid glucosylceramidase (Homo sapiens), sequence (P04062 whole entry, looked up): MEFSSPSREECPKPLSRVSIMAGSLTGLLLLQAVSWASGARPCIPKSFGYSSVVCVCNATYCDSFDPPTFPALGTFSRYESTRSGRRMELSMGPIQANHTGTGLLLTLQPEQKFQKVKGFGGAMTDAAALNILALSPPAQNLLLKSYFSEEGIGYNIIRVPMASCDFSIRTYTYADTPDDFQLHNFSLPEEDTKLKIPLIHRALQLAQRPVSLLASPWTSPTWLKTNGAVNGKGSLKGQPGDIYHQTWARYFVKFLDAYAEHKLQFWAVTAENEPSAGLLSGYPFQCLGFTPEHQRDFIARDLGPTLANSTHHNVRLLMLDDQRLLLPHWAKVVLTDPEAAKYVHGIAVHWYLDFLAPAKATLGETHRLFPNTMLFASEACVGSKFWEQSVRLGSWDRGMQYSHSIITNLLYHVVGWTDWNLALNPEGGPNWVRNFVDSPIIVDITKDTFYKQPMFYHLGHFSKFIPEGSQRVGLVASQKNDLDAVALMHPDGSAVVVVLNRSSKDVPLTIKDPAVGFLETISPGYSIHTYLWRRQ
Ubiquitin carboxyl-terminal hydrolase 1 (Homo sapiens), sequence (O94782 whole entry, looked up): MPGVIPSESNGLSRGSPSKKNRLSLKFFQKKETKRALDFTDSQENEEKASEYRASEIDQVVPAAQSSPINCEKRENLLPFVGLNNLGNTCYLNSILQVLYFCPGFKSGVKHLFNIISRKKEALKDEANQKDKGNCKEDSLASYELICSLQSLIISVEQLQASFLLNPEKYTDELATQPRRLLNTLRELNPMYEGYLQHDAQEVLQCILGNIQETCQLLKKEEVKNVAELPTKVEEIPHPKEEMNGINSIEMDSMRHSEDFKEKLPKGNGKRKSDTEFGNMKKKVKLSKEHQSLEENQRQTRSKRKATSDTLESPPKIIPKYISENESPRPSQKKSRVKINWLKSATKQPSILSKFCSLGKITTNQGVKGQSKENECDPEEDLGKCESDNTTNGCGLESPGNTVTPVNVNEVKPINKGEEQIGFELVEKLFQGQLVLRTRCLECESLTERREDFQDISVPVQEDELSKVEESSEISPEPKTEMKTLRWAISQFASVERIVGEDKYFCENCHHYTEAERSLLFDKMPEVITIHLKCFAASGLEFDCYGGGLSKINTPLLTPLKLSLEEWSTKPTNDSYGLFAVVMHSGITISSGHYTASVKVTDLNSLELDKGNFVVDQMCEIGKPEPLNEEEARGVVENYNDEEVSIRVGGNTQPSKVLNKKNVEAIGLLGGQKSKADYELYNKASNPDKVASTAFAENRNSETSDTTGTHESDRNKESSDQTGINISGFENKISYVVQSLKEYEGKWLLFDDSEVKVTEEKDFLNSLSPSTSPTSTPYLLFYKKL
Dual specificity protein kinase CLK4 (Homo sapiens), sequence (Q9HAZ1 whole entry, looked up): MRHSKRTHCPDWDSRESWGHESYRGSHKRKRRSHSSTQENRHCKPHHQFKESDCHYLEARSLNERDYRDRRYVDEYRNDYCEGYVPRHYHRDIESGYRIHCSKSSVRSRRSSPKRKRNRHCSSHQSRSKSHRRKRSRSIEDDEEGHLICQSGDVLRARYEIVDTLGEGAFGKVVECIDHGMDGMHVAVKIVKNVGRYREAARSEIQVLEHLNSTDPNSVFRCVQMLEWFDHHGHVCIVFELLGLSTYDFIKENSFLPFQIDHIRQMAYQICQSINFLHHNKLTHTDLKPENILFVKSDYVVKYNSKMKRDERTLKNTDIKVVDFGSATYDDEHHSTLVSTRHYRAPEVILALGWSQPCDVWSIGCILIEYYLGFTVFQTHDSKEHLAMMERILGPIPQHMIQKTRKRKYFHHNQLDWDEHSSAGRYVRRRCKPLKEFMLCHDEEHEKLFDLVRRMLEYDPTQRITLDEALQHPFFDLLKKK
Cytochrome P450 3A4 (Homo sapiens), sequence (P08684 whole entry, looked up): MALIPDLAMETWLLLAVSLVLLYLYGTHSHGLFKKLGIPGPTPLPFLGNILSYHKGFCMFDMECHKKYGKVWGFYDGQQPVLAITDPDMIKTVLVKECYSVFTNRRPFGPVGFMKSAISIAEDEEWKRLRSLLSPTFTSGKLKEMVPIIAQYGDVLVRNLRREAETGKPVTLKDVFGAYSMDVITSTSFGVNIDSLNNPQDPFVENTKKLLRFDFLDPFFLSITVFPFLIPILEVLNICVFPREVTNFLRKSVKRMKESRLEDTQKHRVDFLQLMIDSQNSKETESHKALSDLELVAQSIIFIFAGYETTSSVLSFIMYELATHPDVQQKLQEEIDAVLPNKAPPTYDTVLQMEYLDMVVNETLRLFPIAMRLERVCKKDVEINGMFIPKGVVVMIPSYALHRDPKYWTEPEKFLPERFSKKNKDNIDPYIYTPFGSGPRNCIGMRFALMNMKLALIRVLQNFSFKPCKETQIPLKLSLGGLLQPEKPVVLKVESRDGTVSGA
3',5'-cyclic-AMP phosphodiesterase 4B (Homo sapiens), sequence (Q07343 whole entry, looked up): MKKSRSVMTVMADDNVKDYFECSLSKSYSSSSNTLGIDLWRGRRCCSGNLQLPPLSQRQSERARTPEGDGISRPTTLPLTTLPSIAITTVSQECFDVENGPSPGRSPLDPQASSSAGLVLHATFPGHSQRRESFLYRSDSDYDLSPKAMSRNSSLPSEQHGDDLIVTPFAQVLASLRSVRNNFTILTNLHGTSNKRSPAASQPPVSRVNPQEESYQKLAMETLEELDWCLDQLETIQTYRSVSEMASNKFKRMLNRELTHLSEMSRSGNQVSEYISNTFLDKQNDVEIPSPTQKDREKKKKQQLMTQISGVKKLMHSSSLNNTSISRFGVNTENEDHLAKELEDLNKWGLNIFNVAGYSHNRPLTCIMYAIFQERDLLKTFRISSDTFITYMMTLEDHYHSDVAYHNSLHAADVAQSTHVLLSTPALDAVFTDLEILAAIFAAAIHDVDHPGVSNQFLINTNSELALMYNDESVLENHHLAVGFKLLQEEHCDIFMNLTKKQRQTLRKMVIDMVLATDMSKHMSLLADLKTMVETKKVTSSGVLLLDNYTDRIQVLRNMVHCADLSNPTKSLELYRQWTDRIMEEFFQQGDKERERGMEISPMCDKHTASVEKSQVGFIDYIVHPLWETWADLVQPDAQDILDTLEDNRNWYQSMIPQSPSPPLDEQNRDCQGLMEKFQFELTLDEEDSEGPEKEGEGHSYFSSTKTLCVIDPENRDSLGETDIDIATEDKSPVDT
Cytochrome P450 1A2 (Homo sapiens), sequence (P05177 whole entry, looked up): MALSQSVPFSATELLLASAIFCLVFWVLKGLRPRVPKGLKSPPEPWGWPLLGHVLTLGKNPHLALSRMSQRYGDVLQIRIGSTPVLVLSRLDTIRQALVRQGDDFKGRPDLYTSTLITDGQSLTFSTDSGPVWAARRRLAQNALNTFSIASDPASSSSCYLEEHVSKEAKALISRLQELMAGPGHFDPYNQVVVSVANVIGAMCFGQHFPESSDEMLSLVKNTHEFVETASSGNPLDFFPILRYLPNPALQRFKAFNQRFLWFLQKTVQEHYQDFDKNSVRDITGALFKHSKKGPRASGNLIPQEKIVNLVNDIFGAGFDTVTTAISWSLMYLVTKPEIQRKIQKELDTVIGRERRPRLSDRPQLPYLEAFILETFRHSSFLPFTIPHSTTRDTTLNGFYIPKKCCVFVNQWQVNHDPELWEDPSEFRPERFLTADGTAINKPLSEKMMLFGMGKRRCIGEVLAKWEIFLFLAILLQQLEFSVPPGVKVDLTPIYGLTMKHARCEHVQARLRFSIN

CN(C)Cc1ccccc1-c1cncnc1Nc1ccccc1
inactive: Potency [1] > 11.4 µM | activity change, negative = inhibition [2] 7.98% | activity, negative = inhibition [3] 13.5% | Potency [4] > 46 µM | Potency [5] > 46 µM | outcome [6] | Potency [7] | activity change, negative = inhibition [8] 5.53% | Potency [9] | Potency [10] | Potency [11] | Potency [12]
18.6%: max response [8, 19]
26.9%: max response [8, 20]

Cc1cnc(CNc2ncnc3ccc(-c4c(C)noc4C)cc23)cn1
7.19%: max response [8, 20]
8.76%: max response [8, 19]
active: Potency [13] 3.98 µM | Potency [9] 2.51 µM | Potency [10] 2.82 µM | Potency [11] 3.55 µM
inactive: Potency [1] > 11.4 µM | activity change, negative = inhibition [2] 12.8% | Potency [4] > 46 µM | Potency [5] > 46 µM | Potency [7] | activity change, negative = inhibition [8] 0.208% | Potency [14] | Potency [12]

Cc1nc2cnc(N3CCN(C)CC3)nc2n(C)c1=O
active: Potency [15] 12.6 µM
7.23%: max response [8, 20]
5.81%: max response [8, 19]
inactive: Potency [1] > 11.4 µM | activity change, negative = inhibition [16] 8.62% | activity, negative = inhibition [3] -15% | Potency [4] > 9.22 µM | Potency [5] > 46 µM | outcome [6] | Potency [7] | activity change, negative = inhibition [8] 3.28% | Potency [9] | Potency [10] | Potency [11] | Potency [14] | Potency [12]

Clc1ccccc1-c1cncnc1NCc1cccs1
23.3%: max response [8, 20]
inactive: Potency [1] > 11.4 µM | activity change, negative = inhibition [2] -10.1% | activity, negative = inhibition [3] -9.78% | Potency [4] > 46 µM | outcome [6] | Potency [18] | activity change, negative = inhibition [8] 4.06% | Potency [9] | Potency [10] | Potency [11] | Potency [12]
active: Potency [17] 0.501 µM
21%: max response [8, 19]

FC(F)(F)c1ccccc1-c1nccc(NCc2cccs2)n1
6.69%: max response [8, 19]
active: Potency [17] 2 µM | Potency [14] 11.2 µM
8.2%: max response [8, 20]
inactive: Potency [1] > 11.4 µM | activity change, negative = inhibition [2] 2% | activity change, negative = inhibition [16] -3.1% | activity, negative = inhibition [3] -15.9% | Potency [4] > 46 µM | Potency [5] > 46 µM | outcome [6] | Potency [18] | activity change, negative = inhibition [8] 5.22% | Potency [9] | Potency [10] | Potency [11] | Potency [12]

O=c1c(-c2cc(F)cc(F)c2)nc2cnc(Nc3ccccc3)nc2n1C[C@H]1CCCO1
2.07%: max response [8, 20]
17.2%: max response [8, 19]
inactive: Potency [1] > 11.4 µM | activity change, negative = inhibition [2] -3.83% | activity change, negative = inhibition [16] -13.7% | activity, negative = inhibition [3] 1.12% | Potency [4] > 9.22 µM | Potency [5] > 46 µM | outcome [6] | Potency [7] | activation [13] -17% | activity change, negative = inhibition [8] -10.6% | Potency [9] | Potency [10] | Potency [11] | Potency [12]
